Where “and” joins values, the source holds several entries; their conditions need not be identical. Identical values can stand only once. In all, about 5,500 compounds went through this assay and about 2,000 (36%) were called active. Roughly 18% stayed inconclusive and do not appear here. Rule as the data show it: active = normalized growth mostly below about 0.91 (no sharp cut-off); inconclusive = no clear call, values can overlap the other calls; inactive = mostly above about 0.92. The list shows a part of the results.
Experiment: chemical genetic growth profiling, strain panel (AID 1159580);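 also: tested at 20 µM; growth read once vehicle control cultures reached saturation at 30 °C; 1 = growth at the plate median or of vehicle wells; lower values mean less growth of the strain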
Conditions: S. cerevisiae deletion strains, growth OD

Measured: normalized growth

O=C(O)c1ccccc1C(=O)Nc1ccc(S(=O)(=O)Nc2nccs2)cc1
inactive: locus YAL013W, strain DEP1, hits give low values 1.01 | locus YAL021C, strain ccr4, hits give low values 0.977 | locus YAL026C, strain drs2, hits give low values 0.986 | locus YAL030W, strain snc1, hits give low values 0.987 | locus YBL061C, strain skt5, hits give low values 0.968 | locus YBR009C, strain hhf1, hits give low values 0.994 | locus YBR021W, strain FUR4, hits give low values 1.01 | locus YBR023C, strain chs3, hits give low values 0.966 | locus YBR171W, strain sec66, hits give low values 0.978 | locus YBR229C, strain ROT2, hits give low values 1 | locus YBR231C, strain swc5, hits give low values 0.985 | locus YBR279W, strain paf1, hits give low values 0.991 | locus YCL011C, strain gbp2, hits give low values 0.978 | locus YCL016C, strain dcc1, hits give low values 0.954 | locus YCL029C, strain bik1, hits give low values 0.994 | locus YCL061C, strain MRC1, hits give low values 0.971 | locus YCL069W, strain vba3, hits give low values 0.988 | locus YCR088W, strain abp1, hits give low values 0.987 | locus YDL005C, strain med2, hits give low values 0.973 | locus YDL035C, strain GPR1, hits give low values 1.02 | locus YDL040C, strain nat1, hits give low values 0.977 | locus YDL074C, strain BRE1, hits give low values 1.01 | locus YDL101C, strain DUN1, hits give low values 1.01 | locus YDL134C, strain PPH21, hits give low values 1 | locus YDL185W, strain tfp1, hits give low values 0.995 | locus YDL192W, strain arf1, hits give low values 0.998 | locus YDR001C, strain nth1, hits give low values 0.987 | locus YDR069C, strain doa4, hits give low values 0.975 | locus YDR101C, strain arx1, hits give low values 0.984 | locus YDR137W, strain rgp1, hits give low values 0.963 | locus YDR159W, strain sac3, hits give low values 0.992 | locus YDR162C, strain NBP2, hits give low values 1 | locus YDR195W, strain ref2 0.996 | locus YDR297W, strain sur2, hits give low values 0.988 | locus YDR318W, strain mcm21, hits give low values 0.999 | locus YDR334W, strain swr1, hits give low values 0.966 | locus YDR335W, strain msn5, hits give low values 0.984 | locus YDR388W, hits give low values 0.993 | locus YDR392W, strain spt3, hits give low values 0.93 | locus YDR502C, strain sam2, hits give low values 1 | locus YEL003W, strain gim4, hits give low values 1.01 | locus YEL037C, strain rad23, hits give low values 0.981 | locus YEL061C, strain CIN8 (second series), hits give low values 0.99 | locus YEL061C, strain CIN8, hits give low values 1.01 | locus YER015W, strain faa2, hits give low values 0.96 | locus YER016W, strain bim1, hits give low values 0.993 | locus YER110C, hits give low values 0.998 | locus YER111C, strain swi4, hits give low values 0.973 | locus YER155C, strain BEM2 (second series), hits give low values 0.981 | locus YER155C, strain BEM2, hits give low values 0.995 | locus YER167W, strain BCK2, hits give low values 0.996 | locus YFR010W, strain ubp6, hits give low values 0.999 | locus YGL078C, strain dbp3, hits give low values 0.994 | locus YGL086W, strain mad1, hits give low values 0.991 | locus YGL167C, strain pmr1, hits give low values 0.962 | locus YGL173C, strain kem1, hits give low values 0.959 | locus YGL227W, strain vid30, hits give low values 0.985 | locus YGL240W, strain doc1, hits give low values 0.992 | locus YGL248W, strain PDE1, hits give low values 1 | locus YGL253W, strain hxk2, hits give low values 0.984 | locus YGR135W, strain pre9, hits give low values 0.995 | locus YGR229C, strain SMI1, hits give low values 1.01 | locus YGR252W, strain gcn5, hits give low values 0.995 | locus YHR013C, strain ard1, hits give low values 0.949 | locus YHR027C, strain rpn1, hits give low values 0.977 | locus YHR030C, strain SLT2, hits give low values 1 and 1.03 | locus YHR079C, strain IRE1 (second series), hits give low values 0.995 | locus YHR079C, strain IRE1, hits give low values 1.05 | locus YHR094C, strain hxt1, hits give low values 0.994 | locus YHR129C, strain ARP1, hits give low values 1 | locus YHR142W, strain chs7, hits give low values 0.959 | locus YHR200W, strain rpn10, hits give low values 0.995 | locus YIL066C, strain RNR3, hits give low values 1.01 | locus YIL073C, strain SPO22, hits give low values 1.01 | locus YIL125W, strain kgd1, hits give low values 0.991 | locus YIR030C, strain dcg1, hits give low values 0.993 | locus YJL092W, strain hpr5, hits give low values 0.983 | locus YJL095W, strain BCK1 (second series), hits give low values 0.982 | locus YJL095W, strain BCK1, hits give low values 1.02 and 1.01 | locus YJL115W, strain asf1, hits give low values 0.973 | locus YJL129C, strain trk1, hits give low values 0.976 | locus YJL134W, strain LCB3, hits give low values 1 | locus YJL154C, strain vps35, hits give low values 0.979 | locus YJL164C, strain tpk1, hits give low values 0.991 | locus YJL166W, strain qcr8, hits give low values 0.985 | locus YJL168C, strain set2, hits give low values 0.993 | locus YJL187C, strain SWE1 (second series), hits give low values 1.02 | locus YJL187C, strain SWE1, hits give low values 0.979 | locus YJR043C, strain POL32, hits give low values 0.995

Reference: PubChem BioAssay AID1159580 (chemical genetic matrix, 2015)
